# Source: PubChem (National Center for Advancing Translational Sciences (NCATS))
# LASV entry inh = blocks Lassa virus binding to or entry into cells | Lassa virus pseudotype entry inhibition, cell reporter | Potency, µM (titrated, usually from 37.9 µM), inactives show top-dose activity change, negative = inhibition, hits mostly inhibitors | actives 1.2% (n = 300,000); calls by dose curve; tested in HEK293 cells; also: potency is read from the fitted curve at half-maximal effect; % is scaled to controls: 0 for no effect and ±100 for the full control effect; nearly all actives have a fitted effect of over 50% in size
# MARV entry inh = Marburg virus entry inhibition; Potency, µM (series often up to 37.8 µM), without a hit: at the highest dose activity change, negative = inhibition, actives largely listed as inhibitors; Marburg virus pseudotyped entry inhibition, cell reporter; actives 1.8% (n = 300,000); calls by dose curve; tested in HEK293 cells; also: potency is read from the fitted curve at half-maximal effect; % is scaled to controls: 0 for no effect and ±100 for the full control effect
# Shiga inhibitor = blocks Shiga toxin action in Vero cells; Vero cells, Shiga toxin protein synthesis inhibition reporter; actives 9.2% (n = 290,000); inhibition, % at 38.7 µM; in the data active = inhibition mostly above about 28%, no sharp cut-off; inactive = mostly below about 43%; also: 0% is about no effect
# Vaccinia mCherry = vaccinia inhibition (mCherry reporter) | Vaccinia virus mCherry reporter infection, fluorescence | Potency, µM (highest dose often 36.5 µM), inactives show at the highest dose activity change, negative = inhibition, hits mostly inhibitors | actives 0.63% (n = 310,000) | AID 720579; calls by dose curve; tested in A549 cells; also: potency is read from the fitted curve at half-maximal effect; % is scaled to controls: 0 for no effect and ±100 for the full control effect; nearly all actives have a fitted effect of over 35% in size
# Cycloheximide cs = affects cycloheximide protein synthesis inhibition readout, counter-screen | cell reporter, cycloheximide protein synthesis inhibition counterscreen | max response, % | actives 12% (n = 300,000); in the data active = max response mostly above about 13%, no sharp cut-off; inactive = mostly below about 14%; also: read at 38.3 µM for the half of the compounds with a filed dose; 0% is about no effect
# Vaccinia Venus = inhibitors of vaccinia virus (Venus reporter); Vaccinia virus Venus reporter expression, fluorescence; Potency, µM (series often up to 36.5 µM), inactives show at the highest dose activity change, negative = inhibition, hits mostly inhibitors; actives 0.46% (n = 330,000); AID 720580; calls by dose curve; tested in A549 cells; also: potency is read from the fitted curve at half-maximal effect; % is scaled to controls: 0 for no effect and ±100 for the full control effect; nearly all actives have a fitted effect of over 30% in size
# * = called active by the depositor; i = inactive; u = inconclusive; x = not tested or not shown; + = active, no number; [ ] = remark or other dose. This excerpt belongs to a sample that is enriched for hits.
SMILES,LASV entry inh,MARV entry inh,Shiga inhibitor,Vaccinia mCherry,Cycloheximide cs,Vaccinia Venus
CC(C)(C)c1cc(C(=O)NNC(=O)Nc2ccccc2)n(Cc2ccccc2)n1,x,x,-1.9,x,0.3,x
CC(C(=O)O)C1CCC2C3CC=C4CC(O)CC[C@@]4(C)C3CC[C@]12C (stereo partly specified),x,x,x,28.6%,x,0.0%
O=C(NCc1ccccc1Cl)C(=O)NCC1OCCN1S(=O)(=O)c1cccs1 (stereo unspecified),12.2%,-27.5%[46.1 µM],27.9,i,21.4*,5.4%
Nc1nc(COc2ccc(Cl)cc2)cs1,-3.1%,-9.4%[46.1 µM],65.0*,-44.6%,32.7*,-22.4%
COC(=O)c1[nH]c2ccc(Br)cc2c1NC(=O)CN1CCCc2ccccc21,u,u,13.7,-0.6%,0.9,-5.8%
CC(=O)C1=C(O)C(=O)N(CCC(=O)O)C1c1ccccc1[N+](=O)[O-] (stereo unspecified),2.3%[46.1 µM],6.3%[46.1 µM],-8.0,-9.1%,17.4,-11.6%
COc1ccc(Cl)cc1NC(=O)C1COc2ccccc2O1 (stereo unspecified),x,x,44.9*,x,38.1*,x
Cc1cc(N2CCOCC2)nc2ccc(NC(=O)C3CCCCC3)cc12,x,x,x,-17.4%,x,-17.5%
C[C@H]1CC[C@H]2C(=O)NC[C@H](O)CN2[C@H]1c1ccc(Br)cc1,x,-9.5%[14.2 µM],x,x,x,x
Cc1ccc(C)c(OCc2cc(C(=O)N3CC[C@H](O)C3)no2)c1,x,x,92.1*,x,34.4*,x
CCn1c(C)csc1=NC(=O)c1ccccc1,u,u,33.7*,-5.9%,28.8*,-4.5%
CC(=O)Nc1ncnc2c1c(-c1ccc(Cl)cc1)nn2C(C)(C)C,x,x,-31.4,x,-0.7,x
CCOc1ccc(CNc2ccc(N3CCCC3)cc2)cc1,-28.4%[14.3 µM],2.4%,32.7,9.6%,16.6*,12.2%
CCCCCc1ccc(-c2ccc(/C=C/C(=O)O)cc2)nc1,u,u,55.4*,-2.3%,44.2*,-16.5%
c1ccc(Cn2ccc(-c3cnc(-c4ccccc4)s3)n2)cc1,11.2µM*,u,108.5*,x,40.8*,u
Cc1ccc(-c2noc(-c3ccccc3C(=O)N3CCOCC3)n2)cc1,-4.3%,-0.7%,1.8,x,11.7,x
Cc1cc(Br)cn2c(Cc3ccsc3)c(-c3ccc(F)cc3)nc12,x,x,x,5.6%,x,-7.1%
CN1CCN(c2ccc(NC(=O)c3ccc(-c4ccc(Cl)cc4)o3)cc2)CC1,u,u,38.6,u,7.8,11.2µM*
CCOCC(=O)Nc1c(C(=O)Nc2ccc3c(c2)OCO3)oc2ccccc12,0.4%[46.1 µM],u,21.5,-4.9%,11.5,-20.1%
CCOc1ccccc1N(CC(=O)N(C)Cc1ccccc1)S(=O)(=O)c1ccccc1,u,-27.0%,57.7*,i,26.1,-13.0%
Cc1cc(SCC(=O)c2ccccc2)nc(=O)[nH]1,x,x,85.2*,x,63.3*,x
CCOC(=O)c1cc(-c2ccccc2)sc1NC(=O)C(C)Sc1nnc(C)s1 (stereo unspecified),-9.0%,-2.8%[46.1 µM],38.9,-2.9%,10.7*,-12.3%
CCC(=Nc1ccccc1N)c1c(O)[nH]c(=O)[nH]c1=O,u,-29.3%,98.8*,-14.5%,51.8*,-9.9%
CC(C(=O)Nc1ccc(OC(F)(F)F)cc1)N1Cc2ccccc2C1=O (stereo unspecified),2.1%[46.1 µM],x,x,-15.0%,x,-12.9%
CCN(CC)S(=O)(=O)c1ccc2oc(C(=O)NCC3COc4ccccc4O3)c(C)c2c1 (stereo unspecified),23.1µM*,u,5.0,x,4.7,x
SMILES,LASV entry inh,MARV entry inh,Shiga inhibitor,Vaccinia mCherry,Cycloheximide cs,Vaccinia Venus
CCOC(=O)CC1=NN(c2ccccc2)C(=O)/C1=C\c1ccc(OC)cc1OC,u,u,-8.5,i,-2.1,3.8%
Cc1ccc(-n2c(CCC(=O)O)ccc2-c2cccs2)cc1Cl,26.4%[46.1 µM],u,x,-6.7%,x,-9.8%
c1ccc2c(c1)nc(N1CCOCC1)c1nnnn12,x,0.2%,+,19.9%,32.3*,2.4%
O=C(NNC(=O)[C@@H]1CCCC[C@@H]1C(=O)O)Nc1ccccc1,u,3.5%,65.1*,-14.2%,15.1*,-0.3%
COC(=O)N[C@@H](c1ccccc1)[C@]1(C(C)=O)CCCC1=O,x,-4.1%[14.2 µM],x,x,x,x
O=C(Nc1ccccc1)C(=O)Nc1ccccn1,u,u,168.5*,i,62.9*,-4.7%
CC(C)C(=O)Nc1ccc(NC(=O)c2ccco2)cn1,-22.0%,3.3%,13.6,i,23.0*,-15.1%
O=C(Oc1ccc2ccc(OC(=O)N3CCOCC3)cc2c1)N1CCOCC1,19.7%,-16.2%,23.0,x,11.5*,-8.9%
Nc1nncn1C(=O)c1cccs1,u,4.6%,5.4,i,-3.1,-5.8%
CCOC(=O)CC(=O)COc1nc2cc3c(nc2o1)CCCC3,-21.3%,-17.5%,90.6*,-15.8%,26.8*,-9.0%
CCN(CC(=O)Nc1c(F)cccc1F)C(=O)CN1C(=O)C2CCCCC2C1=O (stereo unspecified),-1.2%,u,x,-6.1%,x,-9.8%
C/C(CC(=O)Nc1ccccn1)=N\NC(=O)c1cnccn1,x,x,79.3*,x,44.1*,x
CC(=O)Nc1ccc(Oc2ccc([N+](=O)[O-])cc2Cl)cc1,-5.2%,u,-3.4,-8.0%,2.1,-3.6%
CC(=O)c1cccc(NC(=O)CCNC(=O)c2ccccc2Cl)c1,5.5%[46.1 µM],-8.7%[46.1 µM],12.4,-25.7%,5.9,-11.8%
CC(=CC[Si](C)(C)C)CCC=O,u,-25.1%[14.2 µM],x,x,x,x
COc1ccc(N/C=C(\C(C)=O)c2ccc(OC)c(OC)c2)cc1OC,u,-6.8%[46.1 µM],-22.5,4.5%,-1.3,-3.0%
COc1cccc(OCc2cc(C(=O)NC3CCOCC3)no2)c1,x,x,81.8*,x,45.9*,x
O=C(COC(=O)c1ccccc1[N+](=O)[O-])c1ccc(C2CCCCC2)cc1,-29.8%,u,71.0*,-25.3%,59.9*,-22.7%
COc1ccc(CCNC(=O)CCc2c(C)nc3c(c(C)nn3-c3ccccc3)c2C)c(OC)c1,7.4%[46.1 µM],-18.8%[46.1 µM],x,-19.0%,x,-14.8%
CCOc1ccc2nc(NC(=O)CSc3nc4cccnc4n3C)sc2c1,u,u,-19.8,u,-4.0,u
CC(C)c1ccc(C(=O)NNC(=O)C2CC=CCC2C(=O)O)cc1 (stereo unspecified),17.5%,u,64.1*,i,28.4*,-7.9%
COc1ccc(OC)c(NC(=O)CCc2c(C)nn(-c3ccc(N4CCCC4)nn3)c2C)c1,u,x,x,-5.9%,x,1.7%
O=C(CSc1nc2ccccc2nc1Cc1ccc(Cl)cc1)N1CCCc2ccccc21,28.6%[46.1 µM],x,x,-3.6%,x,-13.2%
CCn1cc(C(=O)NCc2ccco2)c2cc(OC)c(OC)cc2c1=O,1.7%,-1.8%,-8.5,x,20.8*,x
